# Screens as filed in PubChem.
# BAZ2B block – BAZ2B (human) inhibition; Q9UIF8; AlphaScreen BAZ2B-H3K14Ac peptide displacement; 360,000 compounds, 4.4% hits; AID 504333; Potency, µM (doses to about 114 µM), for the others: at the highest dose activity change, negative = inhibition, actives largely listed as inhibitors; also: potency is read from the fitted curve at half-maximal effect; % is scaled to controls: 0 for no effect and ±100 for the full control effect; nearly all actives have a fitted effect of over 60% in size
#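 In this displacement format the biotinylated H3(5-23) peptide acetylated at Lys14 serves as ligand at 50 nM, with BAZ2B at 50 nM in PBS pH 7.4 containing 0.01% Tween-20. Donor and acceptor beads are 10 ug/mL final.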
# PI5P4Ka inh – blocks human PI5P4K alpha kinase activity; P48426; PI5P4Kalpha enzyme, ADP-Glo luminescence, 60 min; hits give low values; max response, %; 330,000 compounds, 1.2% hits; active = max response of -50% or lower; inconclusive = between -30% and -50%; inactive = -30% or higher; also: value at the top dose of about 77 µM; % is scaled to controls: 0 for no effect and ±100 for the full control effect
# Target sequence (P48426 whole entry, looked up): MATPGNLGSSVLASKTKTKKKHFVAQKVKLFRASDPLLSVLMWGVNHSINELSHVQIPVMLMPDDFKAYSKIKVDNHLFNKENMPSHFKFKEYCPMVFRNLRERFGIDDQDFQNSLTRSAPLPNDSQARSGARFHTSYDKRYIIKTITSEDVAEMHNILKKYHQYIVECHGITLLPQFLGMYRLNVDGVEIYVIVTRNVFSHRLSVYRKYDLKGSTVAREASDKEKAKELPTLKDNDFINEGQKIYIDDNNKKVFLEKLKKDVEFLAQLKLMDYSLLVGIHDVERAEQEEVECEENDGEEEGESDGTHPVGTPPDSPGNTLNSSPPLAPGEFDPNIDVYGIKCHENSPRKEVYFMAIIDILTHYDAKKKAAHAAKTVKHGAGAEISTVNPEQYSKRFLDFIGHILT
#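 Single end-point luminescence (ADP-Glo) quantified ADP from PI5P4Kalpha turnover; ATP 5 microM final, 1 h at RT, 0.1% CHAPS and 0.28 mM EGTA in HEPES pH 7.4.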
# G9a inh – G9a (human) methyltransferase inhibition. Potency, µM (series often up to 102 µM), without a hit: top-dose activity, negative = inhibition, hits mostly inhibitors. 350,000 compounds, 8.8% hits. Q96KQ7. G9a H3K9 monomethylation, AlphaScreen, 2 h. AID 504332; also: potency is read from the fitted curve at half-maximal effect; % is scaled to controls: 0 for no effect and ±100 for the full control effect; nearly all actives have a fitted effect of over 75% in size
#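 Enzyme 20 nM + cpd, 15 min RT; add b-H3K9 pep 500 nM / SAM 20 uM; 2 h RT; anti-H3K9me1 Ab 0.5 ug/mL + SA donor / anti-rabbit acceptor beads 20 ug/mL each, 10 min; AlphaScreen read.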
# HP1b binding inh – inhibitors of HP1-beta chromodomain binding to methylated histone tails. P83916. AlphaScreen HP1-beta / biotin-H3K9me3 peptide binding. Potency, µM (highest dose often 114 µM), for inactives: at the top dose activity change, negative = inhibition, usual class: inhibitors. 390,000 compounds, 0.56% hits. AID 540317; also: potency is read from the fitted curve at half-maximal effect; nearly all actives have a fitted effect of over 70% in size
# Target sequence (P83916 whole entry, looked up): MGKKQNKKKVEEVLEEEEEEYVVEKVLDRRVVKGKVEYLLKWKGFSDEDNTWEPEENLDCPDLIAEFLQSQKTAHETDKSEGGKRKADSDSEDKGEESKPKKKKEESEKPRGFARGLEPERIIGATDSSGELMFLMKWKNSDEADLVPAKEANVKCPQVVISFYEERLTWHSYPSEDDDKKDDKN
#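 Compound inhibition of the preformed complex between 50 nM HP1-beta and 50 nM biotinylated H3K9me3 peptide was read by AlphaScreen. Buffer was PBS pH 7.4 with 0.01% Tween-20. Incubations ran 30 min at room temperature, with 10 ug/mL donor/acceptor beads.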
# JMJD2A Tudor inh – inhibitors of human JMJD2A Tudor domain; 390,000 compounds, 4.4% hits; AlphaScreen JMJD2A-Tudor / H3K4me3 peptide binding; Potency, µM (titrated, usually from 114 µM), inactives show at the top dose activity change, negative = inhibition, most hits filed as inhibitors; also: potency is read from the fitted curve at half-maximal effect; % is scaled to controls: 0 for no effect and ±100 for the full control effect; nearly all actives have a fitted effect of over 50% in size
# PLK1 PBD inh – blocks phosphopeptide binding to human PLK1 polo-box domain. P53350. Plk1 PBD binding of FITC phosphopeptide, fluorescence polarization. Potency, µM, for inactives: max response, negative = inhibition, usual class: inhibitors. 360,000 compounds, 2.8% hits; also: potency is read from the fitted curve at half-maximal effect; series mostly up to about 57 µM; % is scaled to controls: 0 for no effect and ±100 for the full control effect; nearly all actives have a fitted effect of over 65% in size
# * hit, by the source's call; u = inconclusive; x = no result given; ! = not confirmed by another sample; [ ] = dose if it differs, or a comment. Shown are actives, neighbours in structure and some others; about 12% of the full set was active somewhere. Unless noted, calls follow the shape of the dose curve; as a rule, active = well fitted curve in the direction sought with a large enough effect; inconclusive = small, poorly fitted or top-dose-only effect, or another doubt; inactive = no such curve, though single readings can be large; an effect the other way counts as inactive or inconclusive.
SMILES,BAZ2B block,PI5P4Ka inh,G9a inh,HP1b binding inh,JMJD2A Tudor inh,PLK1 PBD inh
CCOC(=O)CCCNC(=O)COC(=O)[C@@H]1CCCN1S(=O)(=O)c1ccc(Cl)cc1,23.1%,-2.5,50.1µM*,39.6%,7.4%[57.1 µM],-18.6%
O=C(COC(=O)Cc1c(Cl)cccc1Cl)Nc1ccc2[nH]c(=O)[nH]c2c1,-1.4%,-20.5,50.1µM*,16.1%,-13.8%,3.0%
O=C(N/N=C/c1ccco1)C1CC1c1ccccc1 (stereo not drawn),50.1µM*,-50.3*,-19.9%,u,u,-20.6%
COc1nc(-c2ccccc2)ccc1-c1noc(-c2ccco2)n1,5.8%,12.4,u,u,50.1µM*,-5.7%
CC1CCCC(N2CCN(C(=O)c3cccc(F)c3)CC2)C1 (stereo not drawn),50.1µM*,x,u,u,4.47µM*,-2.9%
COc1ccc(S(=O)(=O)NCC(c2ccco2)N2CCc3ccccc3C2)cc1 (stereo not drawn),-33.4%,13.5,-50.8%,20.0%,-25.5%,0.6%
CCCc1cc(Nc2cccc(OC)c2)n2ncnc2n1,-4.3%,x,-32.2%[59 µM],0.3%,-25.4%,-4.2%
Cc1cccc(CSCc2ccc(C(=O)O)o2)c1,18.4%,-2.1,48.4%[0.501 µM],u,-26.5%,23.8µM*
Cc1ccccc1NC(=O)Cc1nc(COC(=O)C(C)C)cs1,-11.3%,-0.3,u,25.9%,-6.4%,-4.1%
CC(OC(=O)c1ccccc1C(=O)N(C)c1ccccc1)C(=O)Nc1ccc(C(N)=O)cc1 (stereo not drawn),9.6%,1.7,0.6%[0.501 µM],29.3%,-10.3%,-8.2%
CCOc1ccc(N/C(C)=C/C(=O)c2ccc(C)o2)cc1,u,-2.0,50.1µM*,20.1%,3.2%,0.6%
CCc1ccc(C2CC(c3ccccc3)n3ncnc3N2)cc1 (stereo not drawn),3.6%,0.7,79.4µM*,29.0%,-33.1%,-3.9%
COc1ccc(C)cc1NC(=O)C(OC(=O)c1ccc([N+](=O)[O-])o1)c1ccccc1 (stereo not drawn),u,-14.7,u,u,u,26.7µM*
CCCn1[nH]cc(SC)c(=O)c1=O,u,x,u,-11.2%,25.1µM*,-2.9%
CCC1=C(c2ccc(C)cc2)S(=O)(=O)N=C1N1CCC(C(=O)NCCc2ccc(Cl)cc2)CC1,-1.8%,x,-5.6%[59 µM],30.7%,-11.6%,x
Cc1ccc(NC(=O)C2CCCN(S(=O)(=O)c3ccc4[nH]c(=O)ccc4c3)C2)c(C)c1 (stereo not drawn),9.0%,-0.1,x,29.2%,-5.7%,3.3%
COC(=O)c1ccccc1NC(=O)CN1C(=O)COc2ccc(Cl)cc21,4.6%,x,14.3%[59 µM],30.8%,-3.1%,x
CCOC(=O)c1[nH]c2cc(OC)c(OC)cc2c1N,-35.4%,-1.1,3.16µM*,12.3%,56.2µM*,-3.2%
COC(=O)C1=CC(C(=O)c2cccs2)=NN(c2ccc(OC)cc2)C1C(=O)OC (stereo not drawn),8.91µM*,18.7,12.6µM*,u,25.1µM*,-7.7%
O=S(=O)(Nc1cc(S(=O)(=O)N2CCOCC2)ccc1O)c1ccc2c(c1)OCCCO2,56.2µM*,u,1.26µM*,u,-32.3%,4.74µM*
O=C(C[n+]1ccccc1)N/N=C/c1ccccc1F,x,-1.6,6.8%,-13.4%,u,u
O=C(Nc1cccc(-c2nc3cccnc3s2)c1)C1c2ccccc2Oc2ccccc21,79.4µM*,3.1,u,25.5%,u,-6.7%
CN=c1scc(-c2cccs2)n1/N=C/c1ccccc1O,u,10.3,7.2%[59 µM],u,-35.5%[57.1 µM],-6.5%
Cc1nc(NS(=O)(=O)c2ccccc2)sc1NC(=O)OC(C)C,6.2%,x,-30.9%[0.0925 µM],3.5%,-8.9%,0.0%
CCOc1ccccc1C(=O)NCC(=O)N(C)CC(=O)Nc1ccc(N2CCOCC2)cc1,x,-0.7,x,x,x,2.8%
SMILES,BAZ2B block,PI5P4Ka inh,G9a inh,HP1b binding inh,JMJD2A Tudor inh,PLK1 PBD inh
O=C(COc1ccc(Br)cc1Br)NC(=S)N1CCCc2ccccc21,50.1µM*,x,8.91µM*,-6.2%,50.1µM*,-15.7%
COc1ccc(Oc2ccc(N/C=C3/CCCC3=O)cc2)cc1,-3.2%,-0.7,u,13.0%,-20.9%,-1.5%
CCn1c(C)nc2cc(C(=O)NNC(=S)NC(=O)c3ccccc3)ccc21,-1.2%,1.3,17.8µM*,31.3%,-22.3%,u
COC(=O)c1c(C)oc2ccc(N(C(=O)c3ccncc3)S(=O)(=O)c3ccc(C)cc3)cc12,-29.2%,-11.8,21.6%[2.33 µM],13.1%,-16.8%,-7.4%
COc1ccc(NC(=O)Nc2sc(NS(=O)(=O)c3ccccc3)nc2C)cc1,-33.8%,-6.6,50.1µM*,-18.4%,-23.9%,u
COc1ccccc1NC(=O)N1CCN(c2nnc(C)c3c(C)n(-c4ccccc4)nc23)CC1,-3.9%,x,u,83.9%,-14.1%,x
C=C(C)[C@@H]1CC=C(CN2CCN(Cc3ccccc3)CC2)CC1,u,3.3,50.1µM*,6.4%,u,0.7%
COc1ccc(C2C(C(=O)c3ccco3)=C(O)C(=O)N2CCN2CCOCC2)c(OC)c1 (stereo not drawn),-32.2%,9.2,35.5µM*,31.2%,u,-15.9%
O=c1cc(N2CCNCC2)nc2sc(-c3ccncc3)nn12,x,x,x,x,-32.0%,x
COc1ccc(OCC(=O)N(Cc2sccc2C)C2CCS(=O)(=O)C2)cc1 (stereo not drawn),u,3.5,70.8µM*!,51.5%,-13.7%,-8.2%
O=C1CN(c2nc3ccccc3n3cnnc23)CC(=O)N1CCc1ccccc1,-4.0%,0.9,79.4µM*,31.1%,-9.7%,2.5%
COc1ccccc1CNCC(O)Cn1c2ccccc2c2ccccc21 (stereo not drawn),-32.5%,15.6,-53.3%[59 µM],10.8%,-34.8%,-8.3%
CSc1cccc(NC(=O)C2CCCN(S(=O)(=O)c3ccc4c(c3)CCCN4C(C)=O)C2)c1 (stereo not drawn),-4.9%,x,0.3%[59 µM],5.0%[57 µM],-18.7%,x
Cc1nc(N2CCN(c3ccccc3O)CC2)c2c(-c3ccccc3)csc2n1,39.8µM*,-0.6,u,u,u,-6.9%
COc1ccc(OC)c(CCNC(=O)CSc2ccsc2[N+](=O)[O-])c1,u,-55.3*,31.6µM*,-5.5%,44.7µM*,-22.3%
O=S(=O)(c1ccccc1)c1nnn2c1nc(NC1CCCCC1)c1sccc12,-37.6%,x,-6.2%[59 µM],17.0%,-13.2%,x
COC(C[C@@H]1O[C@@H]1[C@@H](O)[C@@H](C)OCc1ccccc1)OC,1.4%,-6.2,17.4%[59 µM],12.4%,-23.8%,-11.1%
CCN1CCCC1CNC(=O)c1ccc(Sc2ccccc2Cl)c([N+](=O)[O-])c1 (stereo not drawn),28.2µM*,9.7,8.7%[59 µM],-20.5%,u,-3.2%
COc1ccccc1NC(=O)CN1CCN(CC(=O)Nc2cc(C)ccc2OC)CC1,-0.3%,4.1,-5.3%,45.7%,1.1%,2.8%
